Screening data as filed in PubChem.
Compounds with a hit are over-represented: about 4% of the library has one in this group of screens.
CF NFkB block: inhibitors of cystic fibrosis induced NF-kB; KKLEB NF-kB-GFP reporter, PAF-induced, GFP fluorescence overnight; inhibition, % at 5 µM; actives 0.86% (n = 360,000);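 active = at least 50% inhibition at 5 µM, scaled per plate between neutral and stimulator controls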;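 also: PAF is a Pseudomonas aeruginosa culture filtrate used as stimulus; plate controls were PAF-stimulated DMSO wells for no effect and unstimulated DMSO wells for full effect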
HIF-2a inh: HIF-2a inhibition. 786-0 RCC cells HIF-2a reporter, luciferase luminescence, overnight. inhibition, % at 18.8 µM. actives 0.72% (n = 360,000). AID 624352;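 active = inhibition of the luminescence signal of 40% or more relative to plate controls, in a single-dose primary screen at 18.75 µM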
TWEAK-Fn14 inh: blocks TWEAK-Fn14 interaction in a reporter cell assay. TWEAK-stimulated Fn14 reporter cells, luciferase luminescence, 8 h. inhibition, % at 10 µM. actives 2% (n = 360,000). AID 1159606; in the data active = inhibition above about 50%
KKLEB cytotox: counter-screen for CF NF-kB inhibitors: cytotoxicity | KKLEB CF airway cells viability, ATPlite luminescence, overnight; stronger effect = lower value; cells stimulated with P. aeruginosa culture filtrate | activity change (cytotoxicity), % at 5 µM | actives 0.36% (n = 360,000) | AID 602141;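 active = corrected activity change at or below -50% at 5 µM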
Peg3 prom inh: inhibitors of Peg3 promoter; HeLa PEG-Prom luciferase reporter, luminescence, overnight; actives 1.7% (n = 360,000); inhibition, % at 20 µM;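 active = inhibition of at least 50% at 20 µM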
TROY signal inh: inhibitors of TROY-dependent NF-kB signaling; actives 0.98% (n = 360,000); Q293 LMP1-TROYcd NF-kB luciferase reporter, 4 h; AID 1347056; inhibition, % at 10 µM;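 active = compounds whose plate-normalised and pattern-corrected inhibition of the luciferase reporter signal at the single screening dose is 50% or more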
* = called active by the depositor; x = not tested or not shown; ! = a repeat was not active.

SMILES | CF NFkB block | HIF-2a inh | TWEAK-Fn14 inh | KKLEB cytotox | Peg3 prom inh | TROY signal inh
O=C(CSc1ncnc2ccccc12)c1ccc2c(c1)OCCO2 | 16 | -264 | -71 | 5 | -316 | 54*
O=C(NCCCN1CCCCCC1)c1ccc2c(c1)NC(=O)C(N1CCOCC1)S2 (centres undefined) | 2 | 7 | 82* | 4 | -28 | x
CC(C)(C)OC(=O)NCc1ccc(NC(=O)c2nc[nH]c2C(=O)NCCCNC(=O)c2[nH]cnc2C(=O)Nc2ccc(CNC(=O)OC(C)(C)C)cc2)cc1 | 40 | 16 | 73* | 7 | 78* | 19
CN1CCN(CCNC(=O)c2ccc(CS(=O)c3ccc(Br)cc3)o2)CC1 (centres undefined) | -28 | 19 | -17 | 1 | 6 | -16
Cc1ccc(NC(=O)c2nc[nH]c2C(=O)N2CCN(C(=O)OC(C)(C)C)CC2)cc1 | -12 | -17 | -6 | 16 | -10 | 12
O=C(Nc1ccccn1)c1ccc([N+](=O)[O-])o1 | 31 | -12 | 5 | -4 | -6 | -16
CC1C/C(=C/c2cccn2C)C(=O)/C(=C/c2cccn2C)C1 (centres undefined) | -53 | -49 | 15 | 6 | -18 | -11
CCCCCCCn1c2c(c(=N)c3ccccc31)CCC2 | 39 | -18 | 56* | -29 | 34 | 46
COc1ccc(OCC(=O)NC(=S)N2CCCc3ccccc32)cc1 | -8 | -109 | 55* | 7 | -57 | 37
CCCCCCn1cc(CN2CC(N3CCN(CCO)CC3)CS2(=O)=O)nn1 (centres undefined) | x | 6 | 108* | x | x | -1
O=C1c2c(O)ccc(O)c2C(=O)c2c(NCCNCCO)ccc(NCCNCCO)c21 | 82*! | 63* | 93*! | -21 | 100* | 78*!
COc1cccc(CN(C)C(=O)c2ccc(OCC(=O)Nc3cccc(C(F)(F)F)c3)c(OC)c2)c1 | -10 | -18 | 61* | -8 | 15 | 40
COCCn1c(C)cc(C(=O)COC(=O)c2ccc(-n3nc(C)cc3C)cc2)c1C | -9 | 3 | 10 | -3 | -22 | 25
Cc1ccc2[nH]nc(C(=O)N3CCCC(C(=O)c4ccc(Cl)cc4)C3)c2c1 (centres undefined) | 3 | 5 | 59* | 3 | 29 | 48
COc1ccc(-n2nc3c(N4CCC(C(=O)NCc5ccco5)CC4)nnc(C)c3c2C)cc1 | 22 | 9 | 5 | -6 | -15 | 34
O=C(O)CCCN1C(=O)/C(=C\c2ccccc2OCc2ccccc2)SC1=S | 18 | 11 | -6 | 1 | 14 | 56*
COc1cc(NC(=O)Nc2ccccc2)c(OC)cc1NC(=O)CN1CCCCC1 | -15 | -41 | 78* | 12 | -33 | x
Cc1cccc(CN2CCC(Oc3ccc(C(=O)N4CCCCC4)cc3)CC2)c1 | 7 | 16 | 3 | -12 | 11 | 18
NC(=S)NN=C1c2cc(Cl)ccc2-c2c1cc(Cl)cc2[N+](=O)[O-] | -183 | -25 | 101* | 6 | 25 | 47
COc1ccc(CN2CCC2(C)C(=O)Nc2cnc3ccccc3c2)c2ccccc12 (centres undefined) | 24 | -12 | 11 | -14 | 14 | 9
COc1ccccc1C(=O)NCCOc1ccc(C(C)(C)C)cc1 | 7 | -14 | -4 | -7 | -216 | 11
Cc1ccccc1Nc1nc(Nc2ccccc2C)nc(SC2=NCCS2)n1 | 16 | -21 | 71* | -2 | 23 | 18
COc1ccc(CCNC(=O)c2cc3c(=O)n4ccccc4nc3n(CCN3CCOCC3)c2=N)cc1 | -8 | 3 | 63* | -9 | 11 | 48
CN(C(=O)COC(=O)CSc1ccc(C(N)=O)cc1[N+](=O)[O-])C1CCCCC1 | -11 | 8 | 5 | 5 | 12 | 5
Cc1cccc(-n2c(=S)[nH]c3sc4c(c3c2=O)CCc2ccccc2-4)c1 | -10 | 27 | -5 | 13 | 19 | 5
COc1ccccc1CNC(=O)COC(=O)c1cccc(S(=O)(=O)N2CCOCC2)c1 | -2 | 9 | 0 | 5 | 31 | 11
Cc1ccc(-c2cc(=O)c3ccccc3[nH]2)cc1 | 4 | -168 | 0 | -2 | -93 | -62
